AmpC no deterg: AmpC beta-lactamase inhibition without detergent. P00811. AmpC nitrocefin hydrolysis, absorbance 480 nm, 0.0001% Triton. Potency, µM (series often up to 57.1 µM), most hits filed as inhibitors. 330,000 compounds, 0.52% hits. AID 485341; note: nearly all actives have a fitted effect of over 20% in size
Target sequence (P00811 whole entry, looked up): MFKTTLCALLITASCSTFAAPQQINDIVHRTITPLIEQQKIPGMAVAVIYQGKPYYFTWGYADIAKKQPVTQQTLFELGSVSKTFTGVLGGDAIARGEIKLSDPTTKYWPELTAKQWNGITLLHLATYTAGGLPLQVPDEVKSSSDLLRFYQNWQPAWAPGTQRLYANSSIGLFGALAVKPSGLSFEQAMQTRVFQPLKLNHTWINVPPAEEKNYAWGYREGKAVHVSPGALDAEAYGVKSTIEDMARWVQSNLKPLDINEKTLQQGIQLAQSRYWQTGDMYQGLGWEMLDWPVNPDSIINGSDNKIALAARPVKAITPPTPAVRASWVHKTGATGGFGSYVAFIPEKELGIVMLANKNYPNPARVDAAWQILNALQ
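20 mM phosphate pH 7.0 + 0.01% (detergent screen) or 0.0001% Triton X-100; 5.3 nM AmpC reagent; cpd preinc 15 min RT; nitrocefin (800 uM stock) to start; A480 q20 s × 4 min; Activity was normalised to no-enzyme and no-compound control wells.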
HCV inh: HCV inhibition. Huh7.5.1 HCVcc-Cre infection, luciferase reporter, 44 h. Potency, µM (titrated, usually from 41.8 µM), most hits filed as inhibitors. 340,000 compounds, 3.4% hits
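After 44 h co-culture of compound, cells and HCVcc-Cre (~0.5 moi), substrate is added for 15 min at room temperature and luciferase measured over 15 sec. Cells were seeded at 1,000/well and pre-cultured 4 h.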
Pf growth 48h: inhibits P. falciparum growth in the first generation, 48 h; P. falciparum luciferase growth in erythrocytes, 48 h; Potency, µM (series often up to 28.7 µM), hits mostly inhibitors; 310,000 compounds, 5.9% hits
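Compounds are pin-transferred into medium, infected erythrocytes (2% hematocrit, 0.1% parasitemia final) are added, and plates sit one parasite generation at 37 C in 5% CO2. Detection reagent is then added and luminescence measured.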
AMA1-RON2 inh: inhibitors of Plasmodium falciparum AMA1-RON2 interaction. AlphaScreen AMA1-biotinylated RON2 peptide binding. Potency, µM (top dose mostly 58.2 µM), hits mostly inhibitors. 360,000 compounds, 0.2% hits; note: nearly all actives have a fitted effect of over 45% in size
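AMA1 (3D7) with his tag at 25 nM final met compounds first, then biotinylated RON2 peptide at 25 nM; detection used donor plus acceptor beads, 10 µg/mL apiece, read by AlphaScreen after 30 min at room temperature.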
Pf growth 96h: P. falciparum growth inhibition at 96 hour, primary screen for plastid delayed-death inhibitors. P. falciparum luciferase reporter growth, 96 h. Potency, µM (highest dose often 28.7 µM), usual class: inhibitors. 320,000 compounds, 6.9% hits
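Infected RBCs, 2% Hct / 0.05% parasitemia final; luciferase-reporter P. falciparum; cpd 96 h, 37 C, 5% CO2; luciferase detection reagent; luminescence.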
AmpC inh detg: AmpC beta-lactamase inhibition with detergent present | P00811 | AmpC hydrolysis of nitrocefin, absorbance 480 nm, 0.01% Triton | Potency, µM (series often up to 114 µM), usual class: inhibitors | 370,000 compounds, 0.041% hits; note: nearly all actives have a fitted effect of over 25% in size
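AmpC (5.3 nM in the dispensed reagent) in 20 mM phosphate pH 7.0 with 0.01% (detergent screen) or 0.0001% Triton X-100 was preincubated with compounds for 15 min at room temperature. Nitrocefin was then added from an 800 uM solution, and hydrolysis was followed at 480 nm.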
Each line names hits and unclear results; the compound was inactive in the other large screens. A selection: hits, their analogues and other compounds. The true share with any hit is near 11%. Calls come from the whole dose curve; as a rule, active = well fitted curve in the direction sought with a large enough effect; inconclusive = small, poorly fitted or top-dose-only effect, or another doubt; inactive = no such curve, though single readings can be large; an effect the other way counts as inactive or inconclusive.

Cc1ccc(OCCn2c(Br)nc3c2c(=O)n(C)c(=O)n3C)cc1	HCV inh 8.9µM, Pf growth 48h inconclusive
Cc1cccc(C)c1NC(=O)C(NS(=O)(=O)c1ccc2c(c1)CCC(=O)N2)c1ccccc1 (stereo not drawn)	none (no result: AmpC no deterg, HCV inh, Pf growth 48h, AMA1-RON2 inh, Pf growth 96h)
CC(CCc1ccccc1)NC(=O)COC(=O)c1ccc([N+](=O)[O-])cc1 (stereo not drawn)	AmpC inh detg inconclusive
Cc1cccc(CCNC(=O)c2cc(S(=O)(=O)N3CCCC3)cn2C)c1	HCV inh 8.9µM
Cc1nn(C)cc1CNC(=O)/C=C/c1cnn(C)c1	AmpC inh detg inconclusive
O=c1c(Cl)nc2cc(Cl)ccc2n1CCNc1ncc(C(F)(F)F)cc1Cl	Pf growth 48h 13µM, Pf growth 96h inconclusive
Cc1nnc2c(N3CCN(c4ccccc4F)CC3)nc3ccccc3n12	none (no result: AmpC no deterg, HCV inh, Pf growth 48h, AMA1-RON2 inh, Pf growth 96h)
COc1cc2ncnc(NCCCN3CCOCC3)c2cc1OC	HCV inh inconclusive, Pf growth 48h inconclusive, Pf growth 96h inconclusive
CC(=O)Nc1ccc(S(=O)(=O)N2c3ccccc3NC(=O)CC2C)c(Cl)c1 (stereo not drawn)	Pf growth 48h 2.1µM
CC(C)C[C@@H](CO)N(Cc1ccccc1)S(=O)(=O)N(Cc1ccccc1)[C@H](CO)CC(C)C	HCV inh inconclusive, Pf growth 48h 4.7µM, Pf growth 96h inconclusive
COc1ccc(-n2c(CNc3ccc(C)cc3)nnc2SCc2ccccc2)cc1	Pf growth 48h inconclusive
CCN(CC)S(=O)(=O)c1ccc(N2CCCC2)c(NC(=O)Cc2ccc(OC)cc2)c1	HCV inh inconclusive, Pf growth 48h inconclusive, Pf growth 96h inconclusive
CC(=O)n1c2ccccc2c2nc3ccccc3nc21	Pf growth 96h 2.6µM
CCc1cc(/C(Cc2cscn2)=N\O)c(O)cc1O	AmpC inh detg inconclusive (no result: Pf growth 48h)
CCCCN(CCCC)CC(O)CN(c1cc([N+](=O)[O-])ccc1OC)S(=O)(=O)c1ccccc1 (stereo not drawn)	HCV inh inconclusive, Pf growth 48h 13µM, Pf growth 96h inconclusive, AmpC inh detg inconclusive
CC1CC(=O)Nc2ccccc2N1S(=O)(=O)c1ccc(Cl)cc1 (stereo not drawn)	none
COCCn1c(Br)nc2c1c(=O)n(C)c(=O)n2C	none
Cc1ccc(-c2c(C(=O)N3CCOCC3)oc(=O)c3ccccc23)cc1	Pf growth 96h inconclusive (no result: Pf growth 48h)
O=S(=O)(c1ccc(-c2csc(=Nc3ccc(F)cc3)n2CCCCCCO)cc1)N1CCCC1	none (no result: AmpC no deterg, HCV inh, Pf growth 48h, AMA1-RON2 inh, Pf growth 96h)
Cc1cc(Cl)ccc1NC(=S)NCCN1CCOCC1	Pf growth 96h 5.22µM
CS(=O)(=O)c1ccc(C2=C(c3ccccc3)C(=O)OC2)cc1	HCV inh 7.1µM (no result: AmpC no deterg, AmpC inh detg)
COc1ccc(NC(=O)CSc2nnc(Cn3cnc4ccccc43)n2C)cc1	Pf growth 96h 2.3µM
CCc1ccc2oc(-c3ccc(OC)cc3)cc(=Nc3c(C)n(C)n(-c4ccccc4)c3=O)c2c1	HCV inh 10µM, Pf growth 96h inconclusive
Cn1c(=O)oc2cc(S(=O)(=O)N3CCCC(C(=O)NCc4ccc(F)cc4)C3)ccc21 (stereo not drawn)	none (no result: AmpC no deterg, HCV inh, Pf growth 48h, AMA1-RON2 inh, Pf growth 96h)
CCCN(CCC)CCCNC(=S)Nc1ccc2nc(N3CCN(C)CC3)cc(C)c2c1	HCV inh 13µM, Pf growth 96h inconclusive
CCOc1ccccc1OCCCOc1ccc([N+](=O)[O-])cc1Cl	HCV inh 13µM, Pf growth 48h inconclusive, Pf growth 96h 10µM
COc1ccc(N(C)C(=O)C2CCN(S(=O)(=O)c3cccc4nonc34)CC2)c(OC)c1	Pf growth 48h inconclusive, Pf growth 96h 9.28µM
c1ccc(N2CCCCC2)c(Nc2nc3ccccc3n3cnnc23)c1	HCV inh 6.3µM, Pf growth 48h inconclusive
CC1CC(=O)Nc2ccccc2N1S(=O)(=O)c1ccc(F)cc1F (stereo not drawn)	Pf growth 48h 2.3µM, Pf growth 96h inconclusive
COc1ccc(/C=C/C(=O)c2ccc(OC)cc2OC)cc1	HCV inh inconclusive, Pf growth 48h 3µM, Pf growth 96h 1.7µM
CCOc1ccc(NC(=O)CCc2c(C)nc3nc(-c4cc(OC)cc(OC)c4)nn3c2C)cc1	none (no result: AmpC no deterg, HCV inh, Pf growth 48h, AMA1-RON2 inh, Pf growth 96h)
COc1ccc2cc(S(=O)(=O)N3CCCC3)ccc2c1	Pf growth 96h 6.6µM
COc1cc(/C=N\Nc2nncn2N)ccc1OC(C)=O	Pf growth 96h 0.928µM
Cc1cccc(N2CCN(C(=O)c3c(-c4ccccc4)noc3C)CC2)c1C	HCV inh inconclusive, Pf growth 48h inconclusive, Pf growth 96h 10.4µM
CC(C)[C@]1(c2ccccc2)ON(c2ccccc2C(F)(F)F)C1=O	Pf growth 48h 1.9µM, Pf growth 96h 4.7µM (no result: AMA1-RON2 inh)
C=CCn1c(-c2ccc(OC)cc2)csc1=Nc1c(C)n(C)n(-c2ccccc2)c1=O	HCV inh inconclusive, Pf growth 96h 15µM (no result: Pf growth 48h)
CCN1CCN(C(=O)c2oc(=O)c3ccccc3c2-c2ccc(C)cc2)CC1	Pf growth 48h inconclusive, Pf growth 96h 4.7µM, AmpC inh detg inconclusive
O=C1N(c2ccccc2C(F)(F)F)OC1(Cc1ccccc1)c1ccccc1 (stereo not drawn)	Pf growth 48h 1µM, Pf growth 96h inconclusive
CCOC(=O)C1=C(CS(=O)(=O)c2ccc(F)cc2)NC(=O)NC1c1ccc(OCC)c(OC)c1 (stereo not drawn)	none (no result: AmpC no deterg, HCV inh, Pf growth 48h, AMA1-RON2 inh, Pf growth 96h)
C=CCn1c(-c2ccc(S(=O)(=O)N3CCOCC3)cc2)csc1=Nc1ccccc1	Pf growth 48h inconclusive, Pf growth 96h 12µM
CC(C)NC(=S)N(CCc1ccncc1)C(C)C	AMA1-RON2 inh inconclusive, Pf growth 96h 1.3µM
CCN(CC)S(=O)(=O)c1ccc(/C=C/C(=O)NC2CCCCC2)cc1	Pf growth 48h inconclusive, Pf growth 96h 4.7µM, AmpC inh detg inconclusive
Cc1cccc(NC(=O)c2cc3c(=O)n4ccccc4nc3n2C)c1C	none (no result: AmpC no deterg, HCV inh, Pf growth 48h, AMA1-RON2 inh, Pf growth 96h)
CCN(CC)S(=O)(=O)c1cc(NC(=O)COC(=O)c2ccc(NC(=O)CC#N)cc2)ccc1C	AmpC no deterg 7.9µM, Pf growth 96h inconclusive
CC(=O)c1cccc(NC(=O)CSc2nc3c(=O)n(C)c(=O)n(C)c3n2C)c1	none (no result: AmpC no deterg, HCV inh, Pf growth 48h, AMA1-RON2 inh, Pf growth 96h)
COc1cc(-c2nc(CN3CCN(CC(C)C)C(=O)[C@@H]3C)c(C)o2)ccc1F	HCV inh inconclusive, Pf growth 48h 9.3µM

From PubChem BioAssay
